Most compounds without a hit are left out; they make up all but 6.9% or so of the library.
Giardia kill – Giardia lamblia killing; Giardia lamblia trophozoite viability; activity change, % at 7.66 µM, hits read low; actives 0.15% (n = 340,000); in the data active = activity change below about -80%; inconclusive = between about -30% and that limit;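 also: parasites exposed to compound for two days anaerobically before the ATP read; % is scaled to controls: 0 for no effect and ±100 for the full control effect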
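Luminescence from cellular ATP indicates surviving trophozoites (100 cells/well) following 48 hrs anaerobic compound treatment at 37 deg C; signal develops 15-30 min at room temperature.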
MCF10A rerep – DNA re-replication induction in MCF 10a cells | MCF 10A DNA re-replication, Hoechst nuclear intensity, 48 h | AID 624296 | Potency, µM (series often up to 46.1 µM), without a hit: top-dose activity, positive = re-replication, most hits filed as activators | actives 2.9% (n = 350,000); also: potency is read from the fitted curve at half-maximal effect; % of control where 0% means no effect; nearly all actives have a fitted effect of over 50% in size
S-ASM inh – blocks human secretory acid sphingomyelinase. placental ASM, HMU-PC fluorogenic substrate, 60 min. actives 0.006% (n = 340,000). Potency, µM (doses to about 57.5 µM), inactives show at the highest dose activity change, negative = inhibition, most hits filed as inhibitors; also: potency is read from the fitted curve at half-maximal effect
Target sequence (P17405 47-631 limits assumed): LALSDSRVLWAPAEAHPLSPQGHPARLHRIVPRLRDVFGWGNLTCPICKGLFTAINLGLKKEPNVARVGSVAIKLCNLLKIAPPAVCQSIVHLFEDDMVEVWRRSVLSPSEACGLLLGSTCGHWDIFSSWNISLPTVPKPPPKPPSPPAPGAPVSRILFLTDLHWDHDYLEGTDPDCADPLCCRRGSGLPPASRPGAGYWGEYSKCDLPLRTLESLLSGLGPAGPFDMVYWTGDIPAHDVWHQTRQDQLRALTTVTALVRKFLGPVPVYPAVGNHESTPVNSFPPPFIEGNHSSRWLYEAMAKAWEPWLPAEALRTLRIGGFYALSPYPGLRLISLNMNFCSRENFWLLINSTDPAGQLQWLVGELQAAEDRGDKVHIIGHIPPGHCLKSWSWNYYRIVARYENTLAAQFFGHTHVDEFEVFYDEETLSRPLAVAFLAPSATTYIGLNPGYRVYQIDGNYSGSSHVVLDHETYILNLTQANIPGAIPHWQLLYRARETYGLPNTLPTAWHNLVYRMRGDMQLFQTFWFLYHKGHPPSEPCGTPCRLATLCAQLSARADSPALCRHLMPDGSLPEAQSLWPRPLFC
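Steps: dispense placental human ASM, pin compound, wait 10 min at room temperature, add HMU-PC0 substrate at 9 uM final, incubate 60 min at 37 °C, add stop solution raising pH to 10, read fluorescence.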
KB-3-1 tox – KB-3-1 parental cell cytotoxicity | KB-3-1 viability, CellTiter-Glo ATP luminescence, 72 h | Potency, µM (highest dose often 46.1 µM), hits mostly cytotoxic | actives 1.4% (n = 400,000); also: potency is read from the fitted curve at half-maximal effect; % is scaled to controls: 0 for no effect and ±100 for the full control effect; nearly all actives have a fitted effect of over 60% in size
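Viability of parental KB-3-1 cells, measured by CellTiter-Glo luminescence, followed a 72 h incubation at 37 °C with pinned compounds in phenol-red-free DMEM containing 10% FBS.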
SW480 rereplic – inducers of DNA re-replication in SW480 colon cancer cells; AID 624297; actives 1.8% (n = 340,000); SW480 DNA re-replication, Hoechst DNA content imaging, 48 h; Potency, µM (doses to about 46.1 µM), for the others: at the top dose re-replication activation, most hits filed as activators; also: potency is read from the fitted curve at half-maximal effect; % of control where 0% means no effect; nearly all actives have a fitted effect of over 55% in size
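DNA re-replication was detected as more nuclei of elevated Hoechst intensity after 48 hr exposure to compound (23 nL pinned per well of 250 cells).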
KB-V1 MDR tox – KB-V1 MDR subline cytotoxicity | KB-V1 MDR cells viability, CellTiter-Glo, 72 h | Potency, µM (doses to about 46.1 µM), most hits filed as cytotoxic | actives 3.4% (n = 400,000) | AID 1347076; also: potency is read from the fitted curve at half-maximal effect; % is scaled to controls: 0 for no effect and ±100 for the full control effect; nearly all actives have a fitted effect of over 60% in size
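Cytotoxicity toward P-gp-expressing KB-V1 cells was determined as loss of CellTiter-Glo luminescence after 72 h at 37 degrees C. Compounds were tested in quantitative HTS format across a concentration range, with curves fitted to normalized data.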
Active calls of the source: *; i = inactive; u = inconclusive; x = no result shown; ! = not active in a repeat; [ ] = remark or other dose. Unless noted, calls follow the shape of the dose curve; as a rule, active = well fitted curve in the direction sought with a large enough effect; inconclusive = small, poorly fitted or top-dose-only effect, or another doubt; inactive = no such curve, though single readings can be large; an effect the other way counts as inactive or inconclusive.

SMILES	Giardia kill	MCF10A rerep	S-ASM inh	KB-3-1 tox	SW480 rereplic	KB-V1 MDR tox
CCN(Cc1ccccc1)C(=S)Nc1cc(C(=O)OC)ccc1C(=O)OC	3.9	1.8%	52.8%	i	5.1%	14.6µM*
CN(C)c1cc[n+](CC(=O)Nc2ccc(Cl)c([N+](=O)[O-])c2)cc1	1.4	u	-1.6%	6.51µM*	3.1%	i
O=C(c1ccc(F)cc1)N1CCN(c2ccc([N+](=O)[O-])cc2-n2cccc2)CC1	-1.1	1.9%	-4.4%	u	-10.6%	i
COc1ccc(C(=O)COC(=O)c2cc(-c3cccs3)nc3ccccc23)cc1	x	x	x	i	x	i
CS(=O)(=O)c1ncc(Cl)c(C(=O)Nc2ccc3ccccc3c2)n1	-16.4	u	2.3%	i	1.16µM*	i
COc1cc(CNCc2ccccn2)ccc1OCC(=O)NC(C)(C)C	-4.3	0.4%	3.3%	i	-6.8%	20.6µM*
CCOC(=O)C1(Cc2ccccc2C(F)(F)F)CCN(CC(O)CO)CC1 (centres undefined)	3.6	7.7%	-2.3%	i	0.7%	i
O=S(=O)(c1ccccc1)N1CCN(c2nc(-c3ccc(F)cc3)nc3cc(Cl)ccc23)CC1	-6.4	x	x	x	x	x
Cc1ccc(COn2c(-c3ccc(Cl)cc3)nc3ccc([N+](=O)[O-])cc32)cc1	8.8	u	-2.4%	i	-5.1%	i
CC(=O)Nc1ccc(S(=O)(=O)N2c3ccccc3C(C)=CC2(C)C)cc1	17.3	u	-0.3%	3.26µM*	u	u
CN1CCN(C(=O)C(=O)Nc2c3c(nn2-c2ccc(F)cc2)CSC3)CC1	x	x	x	i	x	i
Cc1cc(-n2ccnc(NCCc3ccc(S(N)(=O)=O)cc3)c2=O)ccc1Br	x	x	x	i	x	i
CN1CCCc2cc(C=O)ccc21	-15.9	1.4%	15.3%	i	-3.7%[9.22 µM]	i
COc1cc(/C=N/NC(=O)c2sc3nc(C)cc(C)c3c2N)ccc1O	-19.4	14.6µM*	i	i	u	i
COc1ccc(OC)c(N/C=C/C(=C(C#N)C#N)N(C)C)c1	5.0	10.1%	-4.1%	16.4µM*	0.5%	i
O=S(=O)(c1ccccc1F)N1CCN(c2nc(-c3cccs3)nc3ccccc23)CC1	-7.3	x	x	u	x	i
CCN(CC)CCn1c(NCc2nc3ccccc3n2Cc2ccccc2)nc2ccccc21	4.1	23.1µM*	0.5%	i	u	i
COC(=O)Nc1ccc(C)cc1NC(=O)OC	3.2	-0.3%	2.8%	i	1.1%	i
COc1ccc(C(C[N+](=O)[O-])c2c(-c3ccccc3)cc3ccccn23)c(OC)c1 (centres undefined)	10.6	16.4µM*	4.9%	u	u	u
c1ccc(-c2cn3c4c(sc3n2)CCCC4)cc1	u	20.6µM*!	0.2%	u	u	u
COc1ccc2oc(C(=O)OCC(=O)N3C(C)CCCC3C)c(C)c2c1 (centres undefined)	-16.4	10.7%	0.4%	i	3.0%	i
Cc1ccc(C(=O)Nc2ccc(Cl)cc2C)c(Cl)c1	-14.6	11.1%	1.8%	i	3.4%	16.4µM*
CCCCn1c2c(c(=N)c3c1CCC3)CCC2	-5.6	2.4%	-0.7%	4.11µM*	-2.7%[9.22 µM]	i
Cc1ccc(Cn2cc(/C=C(/C#N)C(=O)Nc3cccc(Cl)c3)c3ccccc32)cc1	x	x	x	i	x	u
COc1ccc(Cl)cc1NC(=O)C1CCN(c2ncnc3c2nc2n3CCCCC2)CC1	x	x	x	i	x	i
SMILES	Giardia kill	MCF10A rerep	S-ASM inh	KB-3-1 tox	SW480 rereplic	KB-V1 MDR tox
CC(=O)NCCNc1nc2c(-c3cccc(C)c3)nnn2c2ccc(Cl)cc12	x	x	x	i	x	i
O=C(CSc1nnc(Cn2nnc(-c3ccccc3)n2)n1-c1ccccc1)Nc1ccccc1	-4.5	20.4%	-12.4%	i	0.4%	14.6µM*
CC(=O)c1ccc(N2CCN(CC(=O)Nc3ccccc3C(=O)NC3CC3)CC2)c(F)c1	-20.9	18.4µM*	1.3%	i	-6.7%	i
COC(=O)c1ccccc1NC(=O)Nc1ncccc1C	-4.2	2.1%	11.3%	i	20.6µM*	i
COc1ccc(N2CCN(C(=O)CCc3ccc(S(=O)(=O)NC(C)(C)C)cc3)CC2)cc1	6.9	-2.7%	2.1%	u	u	14.6µM*
CCOc1ccc(Cn2c(=O)sc3ccccc32)cc1OC	24.2	u	-2.0%	u	-6.4%	11.6µM*
CCOc1ccc(S(=O)(=O)N2CC(=O)Nc3ccccc32)cc1	8.5	u	4.4%	u	14.6µM*	u
COc1ccc(C)cc1NC(=O)CNC(c1ccccc1)c1ccccc1	-12.2	u	-2.5%	i	25.2%	i
CC1(Cc2ccc(Cl)c(Cl)c2)C(=O)Nc2ccc(S(=O)(=O)NC3CCCCC3)cc21 (centres undefined)	x	x	x	u	x	18.4µM*
O=C(CSc1nnc(-c2cccs2)n1-c1ccccc1)c1ccc2c(c1)OCCO2	-10.9	5.9%	-1.3%	i	-6.4%	i
Cc1ccc(C(=O)Nc2cc(C(C)C)c(O)c(C(C)C)c2)cc1	0.7	-2.0%	-4.2%	u	-0.9%	16.4µM*
CCOC(=O)C1=C(N)Oc2cc(O)ccc2C1c1cccc(Cl)c1 (centres undefined)	-5.0	5.8µM*	-9.5%	u	u	u
COc1ccc2nc3cc(Cl)ccc3c(C#N)c2c1	-2.0	25.0%	78.9%	i	20.6µM*	i
COc1cc(NC(=O)Cn2nc(C(F)(F)F)c(Br)c2C)cc([N+](=O)[O-])c1	4.8	-0.2%	-6.1%	i	-5.4%	18.4µM*
CCC(=O)Nc1ccc(N2CCN(C(=O)c3cccs3)CC2)cc1	-1.5	0.0%	-1.3%	i	-173.6%	i
CCOCCCn1c(SCc2nc3ccccc3s2)nc2ccccc2c1=O	-11.9	u	u	11.6µM*	u	2.31µM*

Assay outcomes from PubChem.
